Active and inactive are the calls of the source. Unless noted, calls come from the whole dose curve; as a rule, active = well fitted curve in the direction sought with a large enough effect in the repeat runs; inconclusive = weak or mixed curves; inactive = no such curve, though single readings can be large; an effect the other way counts as inactive or inconclusive.
Columns and labels:
[1] = qHTS assay for small molecules that induce genotoxicity in human embryonic kidney cells expressing luciferase-tagged ATAD5 (AID 651632); note: nearly all actives have a fitted effect of over 15% in size
Procedure, shortened: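 Cells were seeded at 2,000 per well, dosed with compound, and incubated 16 hr at 37C in 5% CO2. Luciferase activity was then quantified after a 30 min room-temperature incubation with Amplite.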

[2] = qHTS assay for small molecules that induce genotoxicity in human embryonic kidney cells expressing luciferase-tagged ATAD5 - cell viability (AID 651634; calls by dose curve; note: nearly all actives have a fitted effect of over 25% in size)
Procedure, shortened: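 Cells (HEK293T, luciferase-tagged ATAD5) are seeded at 2,000 per well, dosed with compound or DMSO vehicle, and incubated 15.5 hr at 37C and 5% CO2. CellTiter-Fluor is added for 30 min before fluorescence is measured.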

[3] = qHTS assay for small molecule disruptors of the mitochondrial membrane potential - cell viability (AID 720634; calls by dose curve;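 note: human HepG2 liver cancer cells; series mostly up to about 83 µM; nearly all actives have a fitted effect of over 20% in size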)
Procedure, shortened: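 Cytotoxicity was measured by ATP quantitation in HepG2 wells that had first been treated with compound for 1 hr and stained with m-MPI dye; CellTiter-Glo incubation was 30 min at room temperature.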

[4] = qHTS assay to test for compound auto fluorescence at 590 nm (red) in HepG2 cells (AID 720674)
Procedure, shortened: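 Red autofluorescence (Ex/Em 540/590 nm, Rose Bengal sodium equivalents) was measured in HepG2 cells, 2,000 per well in MEM plus 10% FBS, plated overnight at 37 C. Readings were taken 1 hr after adding 23 nL compound or DMSO, at 37 C and 5% CO2.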

[5] = qHTS assay to test for compound auto fluorescence at 535 nm (green) in HepG2 cells (AID 720675)
[6] = qHTS assay to test for compound auto fluorescence at 460 nm (blue) in HEK293 cells (AID 720678)
Procedure, shortened: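 Intrinsic compound fluorescence is recorded in live HEK293 cultures after overnight incubation at 37C, 5% CO2, using excitation 405 nm and emission 460 nm. Values are referenced to triamterene.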

[7] = qHTS assay to test for compound auto fluorescence at 590 nm (red) in HEK293 cells (AID 720679)
Procedure, shortened: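 Red autofluorescence, HEK293 cells: 2,000 cells/well; attach 4-5 hr 37C; add 23 nL cpd or DMSO; incubate o/n 37C 5% CO2; read Ex540/Em590; Rose Bengal sodium reference.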

[8] = qHTS assay to test for compound auto fluorescence at 535 nm (green) in HEK293 cells (AID 720680)
[9] = qHTS assay to test for compound auto fluorescence at 535 nm (green) in HEK293 cell free culture (AID 720682)
Procedure, shortened: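 Cell-free medium (DMEM, 10% FBS) receives compound or DMSO by pintool. Plate read directly at Ex 485/Em 535 nm. Signal converted to fluorescein equivalency.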

[10] = qHTS assay to test for compound auto fluorescence at 590 nm (red) in HEK293 cell free culture (AID 720683)
Procedure, shortened: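 Red-channel autofluorescence of compounds in culture medium (DMEM, 10% FBS), no cells, measured at 540/590 nm. Rose Bengal sodium is the reference fluorophore for equivalence.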

[11] = qHTS assay to test for compound auto fluorescence at 590 nm (red) in HepG2 cell free culture (AID 720684)
Procedure, shortened: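 No cells present: MEM + 10% FBS only. Compound pinned in, red label read (540/590 nm). Activity = fluorescence equivalent to Rose Bengal sodium.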

[12] = qHTS assay to test for compound auto fluorescence at 460 nm (blue) in HepG2 cell free culture (AID 720685)
Procedure, shortened: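 Cell-free plates of MEM plus 10% FBS received 23 nL compound or DMSO vehicle; blue-channel (405/460 nm) intensity scored against triamterene as reference fluorophore.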

[13] = qHTS assay to test for compound auto fluorescence at 535 nm (green) in HepG2 cell free culture (AID 720686)
[14] = qHTS assay to test for compound auto fluorescence at 460 nm (blue) in HepG2 cells (AID 720687)
Procedure, shortened: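 Blue-channel autofluorescence (Ex/Em 405/460 nm, triamterene-equivalent) was measured after 1 hr compound exposure at 37 C, 5% CO2. Cells were HepG2, plated overnight at 37 C in MEM plus 10% FBS.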

[15] = target: Glucocorticoid receptor (Homo sapiens) (UniProt P04150); assay: qHTS assay to identify small molecule agonists of the glucocorticoid receptor (GR) signaling pathway (AID 720691; active = well fitted activation curve with a large enough effect in the signal ratio in the repeat runs, not every such curve was filed as active; inconclusive = weak or mixed curves, or effect the other way; inactive = no such curve, though single readings can be large or run the other way; the % refers to the signal ratio; note: potency is the fitted concentration of half-maximal effect)
Procedure, shortened: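 Steps: seed GR-bla HeLa cells, incubate 4 h at 37 C/5% CO2; pin-transfer DMSO-dissolved compounds; incubate 18 h at 37 C; add LiveBLAzer B/G FRET substrate; after 2 h at room temperature, measure fluorescence.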

[16] = target: Glucocorticoid receptor (Homo sapiens) (UniProt P04150); assay: qHTS assay to identify small molecule antagonists of the glucocorticoid receptor (GR) signaling pathway (AID 720692; active = well fitted inhibition curve with a large enough effect in the signal ratio in the repeat runs, not every such curve was filed as active; inconclusive = weak or mixed curves, or effect the other way; inactive = no such curve, though single readings can be large or run the other way; the % refers to the signal ratio; note: potency is the fitted concentration of half-maximal effect)
Procedure, shortened: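 Antagonism was scored as loss of dexamethasone-driven (5 nM final) reporter signal in HeLa cells bearing a glucocorticoid response element–beta-lactamase construct, after 18 h compound exposure at 37 C and 2 h FRET substrate loading.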

[17] = qHTS assay for small molecule disruptors of the mitochondrial membrane potential (AID 720635); note: potency is the fitted concentration of half-maximal effect
Procedure, shortened: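 Mitochondrial membrane potential tracked with Mito-MPS dye, red aggregates (ex 540/em 590 nm) against green monomers (ex 490/em 535 nm). Compound treatment 1 hr at 37C, dye 30 min in HepG2.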

[18] = qHTS assay for small molecule agonists of the p53 signaling pathway - cell viability (AID 651633; calls by dose curve;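 note: p53RE-bla HCT reporter cells with a stable beta-lactamase p53 reporter; series mostly up to about 83 µM; nearly all actives have a fitted effect of over 30% in size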)
Procedure, shortened: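 Viability counter-read: CellTiter-Glo luminescence (30 min, room temperature) in the same p53RE-bla plates. These plates had been exposed to compounds for 16 h at 37 C.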

[19] = qHTS assay to test for compound auto fluorescence at 460 nm (blue) in HEK293 cell free culture (AID 720681)
Procedure, shortened: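 Blue fluorescence (Ex 405/Em 460 nm, triamterene-equivalent) was read immediately after pin transfer of compound or DMSO into medium (DMEM, 10% FBS) without cells.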
% is set by controls: 0 for no effect and ±100 for the full control effect.

Glucocorticoid receptor (Homo sapiens), sequence (P04150 whole entry, looked up): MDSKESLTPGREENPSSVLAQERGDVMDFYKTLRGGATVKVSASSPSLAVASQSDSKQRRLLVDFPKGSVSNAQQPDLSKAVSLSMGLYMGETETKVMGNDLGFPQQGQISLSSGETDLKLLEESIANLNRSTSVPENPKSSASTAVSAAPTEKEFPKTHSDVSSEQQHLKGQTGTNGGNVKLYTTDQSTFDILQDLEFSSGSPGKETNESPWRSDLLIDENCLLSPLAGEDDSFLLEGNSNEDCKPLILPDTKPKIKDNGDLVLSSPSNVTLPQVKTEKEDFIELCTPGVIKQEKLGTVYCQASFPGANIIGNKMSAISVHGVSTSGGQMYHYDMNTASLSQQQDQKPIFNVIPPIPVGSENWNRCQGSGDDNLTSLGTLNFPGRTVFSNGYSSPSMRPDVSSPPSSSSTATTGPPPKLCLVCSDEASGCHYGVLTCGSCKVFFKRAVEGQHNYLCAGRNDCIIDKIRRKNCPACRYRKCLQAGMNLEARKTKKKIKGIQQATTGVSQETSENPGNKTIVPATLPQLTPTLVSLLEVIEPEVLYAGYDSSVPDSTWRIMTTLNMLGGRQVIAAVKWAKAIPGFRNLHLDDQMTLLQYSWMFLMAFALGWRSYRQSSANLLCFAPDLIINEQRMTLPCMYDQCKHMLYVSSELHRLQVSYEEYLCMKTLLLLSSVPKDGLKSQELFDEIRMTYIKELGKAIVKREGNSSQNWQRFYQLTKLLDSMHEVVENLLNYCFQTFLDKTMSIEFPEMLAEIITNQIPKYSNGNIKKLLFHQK

NC(=O)c1c(Cl)cccc1Cl
inactive: Potency [1] | Potency [2] | Potency [3] | outcome [4] | outcome [5] | Potency [6] | outcome [7] | outcome [8] | outcome [9] | outcome [10] | outcome [11] | Potency [12] | outcome [13] | Potency [14]

O=C(O)Cc1cc(I)c(Oc2cc(I)c(O)c(I)c2)c(I)c1
active: Potency [16] 10.7 µM
inactive: Potency [1] | Potency [3] | outcome [4] | outcome [5] | Potency [6] | outcome [7] | outcome [8] | outcome [9] | outcome [10] | outcome [11] | Potency [12] | outcome [13] | Potency [15]

CC1(C)SC(C)(C)SC(C)(C)S1
inactive: Potency [1] | Potency [2] | Potency [3] | Potency [17] | outcome [4] | outcome [5] | outcome [7] | outcome [8] | outcome [9] | outcome [10] | outcome [11] | Potency [12] | outcome [13] | Potency [14]

Cc1ccc(N)cc1[N+](=O)[O-]
inactive: Potency [1] | Potency [18] | Potency [2] | Potency [17] | outcome [4] | outcome [5] | Potency [6] | outcome [7] | outcome [8] | Potency [19] | outcome [9] | outcome [10] | outcome [11] | Potency [12] | outcome [13] | Potency [14] | Potency [15] | Potency [16]

C1=C\CC/C=C\CC/C=C\CC/1
inactive: Potency [1] | Potency [18] | Potency [2] | outcome [4] | outcome [5] | Potency [6] | outcome [7] | outcome [8] | Potency [19] | outcome [9] | outcome [10] | Potency [12] | outcome [13] | Potency [14] | Potency [15]

CC(C)=CC(=O)O
inactive: Potency [1] | Potency [18] | Potency [2] | Potency [17] | outcome [4] | outcome [5] | Potency [6] | outcome [7] | outcome [8] | Potency [19] | outcome [9] | outcome [10] | outcome [11] | Potency [12] | outcome [13] | Potency [14]

CCCC(=O)O[C@]1(C(=O)CCl)[C@@H](C)C[C@H]2[C@@H]3CCC4=CC(=O)C=C[C@]4(C)[C@@]3(F)C(=O)C[C@@]21C
active: Potency [17] 23.7 µM | Potency [15] 0.0239 µM [inconclusive]
inactive: Potency [1] | Potency [2] | Potency [3] | outcome [4] | outcome [5] | Potency [6] | outcome [7] | Potency [19] | outcome [9] | outcome [10] | outcome [11] | Potency [12] | outcome [13] | Potency [14]

CNc1ncnc2nc[nH]c12
active: Potency [17] 2.48 µM
inactive: Potency [18] | Potency [2] | Potency [3] | outcome [4] | outcome [5] | Potency [6] | outcome [7] | outcome [8] | Potency [19] | outcome [9] | outcome [10] | outcome [11] | Potency [12] | outcome [13] | Potency [14]

CCC(C)(C)C1CCC(OC)CC1 (configuration not stated)
inactive: Potency [1] | Potency [2] | Potency [3] | outcome [4] | outcome [5] | outcome [7] | outcome [8] | Potency [19] | outcome [9] | outcome [10] | Potency [12] | outcome [13] | Potency [14]

c1cc(CN2CCCCC2)cc(OCCCNc2nc3ccccc3s2)c1
inactive: Potency [1] | Potency [18] | Potency [2] | outcome [4] | outcome [5] | Potency [6] | outcome [7] | outcome [8] | Potency [19] | outcome [9] | outcome [10] | outcome [11] | Potency [12] | outcome [13] | Potency [15] | Potency [16]

CC(C)(C)CC(C)(C)N
inactive: Potency [1] | Potency [2] | Potency [3] | Potency [17] | outcome [4] | outcome [5] | Potency [6] | outcome [7] | outcome [8] | Potency [19] | outcome [9] | outcome [10] | outcome [11] | Potency [12] | outcome [13] | Potency [15] | Potency [16]

C=CC(=O)N1CCOCC1
inactive: Potency [1] | Potency [18] | Potency [2] | outcome [4] | outcome [5] | Potency [6] | outcome [7] | outcome [8] | Potency [19] | outcome [9] | outcome [10] | outcome [11] | Potency [12] | outcome [13] | Potency [14] | Potency [15]

C1CCCCCCCCCCC1
inactive: Potency [1] | Potency [18] | Potency [2] | fluorescence, relative to Rose Bengal [4] -0.0148% [at 18.6 µM] | fluorescence, % of fluorescein control [5] -0.001% [at 18.6 µM] | fluorescence, % of fluorescent control [7] -0.0949% [at 18.6 µM] | fluorescence, % of fluorescein [8] 0.0284% [at 18.6 µM] | fluorescence, % of fluorescent control [19] -0.122% [at 18.6 µM] | activity change [9] 0.0049% [at 18.6 µM] | fluorescence, % of fluorescent control [10] -0.0432% [at 18.6 µM] | fluorescence, % of Rose Bengal [11] -0.141% [at 18.6 µM] | fluorescence, % of fluorescent control [12] -0.102% [at 18.6 µM] | fluorescence, % of fluorescein control [13] -0.0289% [at 18.6 µM]

CCCCCCCCN(C)CCCCCCCC
inactive: Potency [1] | Potency [18] | Potency [2] | Potency [3] | outcome [4] | outcome [5] | outcome [7] | Potency [19] | outcome [9] | outcome [10] | outcome [11] | Potency [12] | outcome [13] | Potency [14] | Potency [15] | Potency [16]

C=C(C)C(=O)OCCCCCCCCCCCCCCCCCC
inactive: Potency [1] | Potency [18] | Potency [2] | fluorescence, relative to Rose Bengal [4] -0.0569% [at 18.6 µM] | fluorescence, % of fluorescein control [5] -0.0046% [at 18.6 µM] | fluorescence, % of triamterene [6] -0.0754% [at 18.6 µM] | fluorescence, % of fluorescent control [7] 0.299% [at 18.6 µM] | fluorescence, % of fluorescein [8] 0.0795% [at 18.6 µM] | fluorescence, % of fluorescent control [19] -0.0848% [at 18.6 µM] | activity change [9] -0.0033% [at 18.6 µM] | fluorescence, % of fluorescent control [10] -0.0264% [at 18.6 µM] | fluorescence, % of Rose Bengal [11] -0.0496% [at 18.6 µM] | fluorescence, % of fluorescent control [12] -0.0261% [at 18.6 µM] | fluorescence, % of fluorescein control [13] -0.0135% [at 18.6 µM] | fluorescence, % of fluorescent control [14] 0.214% [at 18.6 µM] | Potency [15] | Potency [16]

CC(=O)c1ccc(C)cc1
inactive: Potency [1] | Potency [18] | Potency [2] | outcome [4] | outcome [5] | Potency [6] | outcome [7] | outcome [8] | Potency [19] | outcome [9] | outcome [10] | outcome [11] | Potency [12] | outcome [13] | Potency [14] | Potency [15]
